Screens from PubChem.
Shown is part of a subset that was picked to be rich in hits.
Pf Dd2 growth = blocks in vitro growth of P. falciparum Dd2. P. falciparum Dd2 growth, SYBR Green, 72 h. Potency, µM (series often up to 28.9 µM), usual class: inhibitors. 120,000 tested, 4.3% active; active = well fitted inhibition curve with a large enough effect; note: nearly all actives have a fitted effect of over 65% in size
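Infected erythrocytes (Dd2, 0.3% parasitemia, 2.5% hematocrit final) are added to compound in RPMI-1640/Albumax II medium, grown 72 h at 37C in low oxygen, then lysed with saponin/Triton-X containing SYBR Green and read by fluorescence.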
Each line names hits and unclear results; the compound was inactive in the other large screens.

CC1(C(=O)N2CCN(c3ccccn3)CC2)CCCCC(=O)N1 (centres undefined)	none
C#CCn1c(=O)n(-c2cccc(Cl)c2C)c(=O)c2c3c(sc21)CN(C(C)=O)CC3	none
CN1CCN(c2cc(=O)c3ccnc(-c4ccc(F)cc4)c3o2)CC1	none
c1cnc2nc(-c3ccsc3)[nH]c2c1	none
COc1ccccc1-n1nc(CC(N)=O)nc1-c1ocnc1C	none
COCCCNC(=O)C1CCN(Cc2nc(-c3ccc(OC)c(OC)c3)oc2C)CC1	none
COc1ccccc1-c1ccnc(N[C@H]2CO[C@H]3[C@@H]2OC[C@@H]3NC(=O)c2ccccc2)n1	none
CCOC(=O)N1CCc2c(sc3c2c(=O)n(-c2ccc(Cl)cc2)c(=O)n3CC(=O)Nc2ccccc2)C1	Pf Dd2 growth 8.91µM
CC(C)(C)NC(=O)N1CCCCCNC(=O)CC1c1ccccc1 (centres undefined)	none
COCc1nnc2n1CCC(NC(=O)c1ccoc1)CC2 (centres undefined)	none
O=S(=O)(c1ccccc1)c1nc(-c2ccc(F)cc2)oc1NCc1ccccc1	none
O=C(COc1ccccc1)N(Cc1cccnc1)c1nc2ccc(Cl)cc2s1	none
CCN(CC)CCCNC(=O)c1cn2ccnc(-c3ccccc3)c2n1	none
O=C(O)CCC(=O)N1Cc2ccccc2CC2(CCCN(CCc3ccccc3)C2)C1 (centres undefined)	none
Cc1ccc(S(=O)(=O)Nc2nc3n(n2)C(c2ccc(F)cc2)C=C(c2ccccc2)N3)cc1 (centres undefined)	none
Cc1ccc2c(c1)N(CCC(=O)NCc1ccccc1Cl)C(=O)CO2	none
COc1cc(F)cc(-c2ncc3c(n2)OCCN(C)C3=O)c1	none
COc1cccc(-c2ccc3c(N)c(C(=O)Nc4cc(F)ccc4F)sc3n2)c1	none
NC(=O)c1ccc(Nc2cnc3ccc(-c4ccccc4)nn23)cc1	none
COc1cccc(-c2cc(C(=O)Nc3ccc(Br)c(C)c3)[nH]n2)c1	none
CCCNC(=O)C1CCN(c2cc(C)nc3c(-c4ccc(OC)c(OC)c4)c(C)nn23)CC1	none
CCOc1cccc(CN2C(=O)C3(CCOCC3)CC2c2nnnn2C(C)(C)C)c1 (centres undefined)	none
CC(C)c1ccc(-n2cc(CN3CCCC(O)(CN(C)C)C3)cn2)cc1 (centres undefined)	Pf Dd2 growth 6.3µM
COc1ccc(N2CC3CCC(C2)N3Cc2ccccc2)cc1	none
CCc1cc(N2CCCC(C(=O)c3sccc3C)C2)ncn1 (centres undefined)	none
O=C(c1ccccc1)N1CCOCC12CCN(Cc1ccc3[nH]ccc3c1)CC2	none
O=C(NC1CCOCC1)c1ccc2c(c1)OCCN(c1ccccc1)C2	none
Cc1ccc(C(=O)N2CCc3sc(C(=O)NCc4cc(F)cc(F)c4)cc3C2)cc1	Pf Dd2 growth 8.9µM
COc1cc2c(cc1OC)C(COc1cc(C)cc(C)c1)N(C(=O)COc1ccccc1)CC2 (centres undefined)	Pf Dd2 growth 5.01µM
O=C(Nc1cccc(C(F)(F)F)c1)c1cnn(-c2cccc(F)c2)c1C1CCNCC1	Pf Dd2 growth 11.2µM
Cc1cc(C(=O)N2CC(c3nnc(C(C)C)o3)C3(CCOCC3)C2)n(C)n1 (centres undefined)	none
Cc1ccc(CNC(=O)c2cnn(-c3ccc(F)cc3F)c2C2CCN(C(=O)OC(C)(C)C)CC2)cc1	Pf Dd2 growth 11µM
Clc1ccc(-c2nnc([C@H]3CCN(Cc4c[nH]c5ccccc45)C3)o2)cc1	none
CCN(CC)C(=O)C(C)[C@@H]1CC[C@@]2(C)CC[C@H](NC(=O)CC(C)(C)C)[C@@H](C)[C@@H]2[C@H]1O (some centres undefined)	none
CC(Cn1cncn1)NC(=O)c1cccc(S(=O)(=O)N2CCOCC2)c1 (centres undefined)	none
Cc1cc(NC(=O)CSc2nc3c([nH]c4ccccc43)c(=O)n2-c2ccccc2)no1	none
CCc1nc(SC)ncc1C(=O)N1CCN(c2cc(Cl)ccc2C)CC1	none
COc1ccccc1CNC(=O)C1CCN(c2nnc(C)c3c(C)n(-c4ccccc4)nc23)CC1	none
COc1cccc(NC(=O)Cn2c(C)ccc(NC(=O)Nc3ccc(C)cc3)c2=O)c1	none
COCCN1C(=O)c2ccccc2C(C(=O)Nc2ccc(C(N)=O)cc2)C12CCCCC2 (centres undefined)	none
Cc1cccc2c1nc1n2[C@@H](CNCc2ccc(S(C)(=O)=O)cc2)COC1	none
O=C(CC1CCCC1)N1CCCCCC1CN1CCOCC1 (centres undefined)	none
CCC(=O)Nc1ccc([C@H]2OCC(=O)N(Cc3ccc(F)cc3)[C@@H]2CO)cc1	none
COCCN1C(=O)c2ccccc2C(C(=O)Nc2cc(OC)cc(OC)c2)C12CCCC2 (centres undefined)	Pf Dd2 growth 11.2µM
CNC(=O)c1ccc2c(c1)OCCN(c1cccc(OC(F)(F)F)c1)C2	Pf Dd2 growth 11µM
CCc1ccccc1Nc1cc(C(=O)NCCCN(C)C2CCCCC2)c2ccccc2n1	none
CCOC(=O)c1ccc(NC(=O)CC2Nc3cc(C)c(C)cc3NC2=O)cc1 (centres undefined)	Pf Dd2 growth 4µM
Cc1ccc2nc(-c3ccc(C)c(NC(=O)CSc4ccc(Cl)cc4)c3)oc2c1	none
COc1ccc(CNC(=O)[C@@H]2Cc3nc[nH]c3CN2Cc2ccc(C(=O)O)cc2)cc1	none
CC(=O)N1CCN(c2ccnc(-c3nnc(C)n3C3CCCCC3)c2)CC1	none
CCOC(=O)C1(Cc2ccccc2C(F)(F)F)CCN(Cc2ccccn2)CC1	Pf Dd2 growth 6.31µM
Fc1ccc2nc(CO[C@H]3CN(Cc4ccccc4)C[C@H]3F)[nH]c2c1	Pf Dd2 growth 12.6µM
O=C(Cn1nc2c(cc1=O)CCCCC2)Nc1nc2ccccc2s1	none
COc1cc(Cn2ccnc2-c2nc[nH]c2C)cc(OC)c1OC	none
Cc1ccc(C2Cn3nnc(C(=O)N4CCC(C(=O)NCc5ccco5)CC4)c3CO2)cc1 (centres undefined)	none
COc1ccc(C(=O)NC2CCN(c3cc(-c4cccs4)[nH]n3)C2)c(C)c1 (centres undefined)	none
CC(C)c1ccc(S(=O)(=O)N2CCC3(CCCNC3)C2)cc1 (centres undefined)	Pf Dd2 growth 5µM
Cc1nc(C)c(C(=O)N2CC[C@H]3C(=O)NCCCCCCN(Cc4ccncc4)[C@@H]3C2)s1	none
CC(C)c1cc(C(=O)N2C[C@@H](C)[C@](O)(C3CC3)C2)nc2ncnn12	none
N#Cc1cccc(C(=O)N2CCC(C(=O)N3CCCCCCNC(=O)CC3)CC2)c1	none
CN(C)C(=O)c1cc2cccnn2n1	none
CSCc1noc(Cn2nc(-c3ccccc3)c3ccccc3c2=O)n1	none
COc1cccc(CN2C(=O)OC3(CCN(Cc4ccc(F)cc4)CC3)C2(C)c2cccnc2)c1 (centres undefined)	Pf Dd2 growth 0.79µM
CCOC(=O)N1CCc2c(sc3c2c(=O)n(Cc2ccccc2)c(=O)n3Cc2ccc(C)cc2)C1	Pf Dd2 growth 2.5µM
Cc1nn2c(c1-c1ccccc1C(C)C)N(Cc1ccc(C(=O)O)s1)CCC2	none
CC(=O)NCCC(=O)N1CCC2(CC1)CC(N[S+](C)(=O)[O-])c1ccccc12 (centres undefined)	none
Cc1nn(-c2ccccc2)c(Oc2ccc(F)cc2F)c1CCC(=O)NC(C)C	none
CCOc1ccc2c(n1)CCN(C(=O)c1ccc(OC)cc1OC)C2	none
COc1ccc(CNC(=O)[C@@H]2Cc3nc[nH]c3CN2Cc2ccc(CO)o2)cc1	none
COc1ccc(-n2nc(C3CCN(Cc4cccn4C)CC3)[nH]c2=O)cc1	Pf Dd2 growth 13µM
